± gives the standard deviation.
Tested on: MILI (PIWIL2) piRISC loaded with L1MC piRNA (26 nt)
Assay: pre-steady-state target cleavage rate (min^-1); guide: L1MC piRNA 5'p-UAACUAAAUACUAUGCAAGCUGUAGG; MIWI and MILI are mouse PIWI proteins and EfPiwi is from a freshwater sponge; tags in brackets are library labels; higher = faster piRNA-guided slicing of the target
Summary of the method: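 Active affinity-purified piRISC (1 nM) loaded with one synthetic guide was mixed with a transcribed, DNA-blocked target RNA library (0.1 nM), with or without 500 nM GTSF1 partner protein, in HEPES–potassium acetate buffer at 33 °C for 0–8 or 0–960 min. Uncleaved targets were sequenced, normalised to depth and to weakly complementary targets, and pooled across three trials, with k3 capped at 0.0001 min^-1. The pre-steady-state cleavage rate was determined with a burst-and-steady-state fit.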

[1] = auxiliary factor: 500 nM mouse GTSF1
[2] = auxiliary factor: none (no GTSF1)

| Sequence | pre-steady-state target cleavage rate [1] | pre-steady-state target cleavage rate [2] |
| --- | --- | --- |
| UCCUGCUACAGCUAGCAUAGUAUUUAGUUA | 0.354 ± 0.027 | 0.00624 ± 0.0029 |
| UCCUGGAUGUCGAACCAAAGUAUUUUGUUA | < 0.0001 | < 0.0001 |
| UCCUGGAUGUCGUUGCAUAGUCUUUAGUUA | 0.0286 ± 0.0084 | 0.00414 ± 0.0025 |
| UCCUGGAUGUCGUUGCUUAGUAUUUUGUUA | 0.0541 ± 0.016 | 0.00381 ± 0.0029 |
| UCCUGCUACGAGCUUGCAUAGUAUUUAGUUA | 0.217 ± 0.026 | 0.00594 ± 0.0032 |
| UCCUGGUACAGGAAGCAUAGUAUUUAGUAA | 0.167 ± 0.023 | 0.00332 ± 0.0019 |
| UCCUGGAUGUCGAUGCAUAGUGAUUUAGUUA | 0.00445 ± 0.0044 | 0.00429 ± 0.0023 |
| UCCUGGAUGAGCUUGGAUAGUUUUUAGUUA | 0.0261 ± 0.0072 | 0.00424 ± 0.0026 |
| UCCUGGAUCAGCUUGGUAAGUAUUUAGUUA | 0.0316 ± 0.0076 | 0.00588 ± 0.0023 |
| UCCUGGAUGAGCUUGAUAGUAUUUAGUUA | 0.017 ± 0.0068 | 0.00442 ± 0.0028 |
| UCCUGGAUGUGGUUGCUUAGUAUUUAGUUA | 0.107 ± 0.02 | 0.0132 ± 0.0037 |
| UCCUGGAUCUGCUUGCAUAGUAUUUACUUA | 0.0527 ± 0.0096 | 0.00348 ± 0.0027 |
| UCCUGGAUGUCGAUGCAUAGUAGUUAGUUA | 0.0193 ± 0.005 | 0.00415 ± 0.0021 |
| UCCUGGAUGUCGUUGCAUAGUAAUUAGUUA | 0.116 ± 0.022 | 0.00563 ± 0.002 |
| UCCUGGUACAGCUUGCUUUGUAUUUAGUUA | 0.123 ± 0.017 | 0.0068 ± 0.0025 |
| UCCUCCUACAGCUUCGUUAGUAUUUAGUUA | 0.221 ± 0.013 | 0.00396 ± 0.0017 |
| UCCUGGAUGUCGAUGCAUAGUAUUUUAGUUA | 0.0747 ± 0.0088 | 0.00647 ± 0.0026 |
| UCCUGGAUGUGCAUGCAUAGUAUUUAGAAA | 0.0733 ± 0.013 | 0.00295 ± 0.0029 |
| UCCUGCAUGAGCUUGCAUAGUAUUUAGUAA | 0.234 ± 0.024 | 0.00554 ± 0.0022 |
| UCCUGGAUGUCCUUGCAUAGUAUUUACGUUA | 0.11 ± 0.023 | 0.00693 ± 0.003 |
